Assay results reported in PubChem BioAssay (NCATS).
Records with an inconclusive call do not appear. A call without a number means that no potency is given here. Activity calls are given as the source filed them. Calls come from the whole dose curve; as a rule, active = well fitted cell-killing curve with a large enough effect; inconclusive = small, poorly fitted or top-dose-only effect; inactive = flat fitted curve, though single readings scatter.
Potency is the fitted concentration of half-maximal effect.

Experiment: Quantitative highthroughput screen to assess conditional lethalithy of P12 Ichikawa cells grown in RPMI1640 with untreated serum (RPMI+s) (AID 1963881); note: nearly all actives have a fitted effect of over 35% in size
Conditions: ATP luminescence, 48 h; Potency: viability; series mostly up to 45.8 µM
Description: Assay Provider: Jason Cantor Ph.D.
Department of Biochemistry
University of Wisconsin-Madison, Madison, WI, USA
Chemical screening studies have identified drug sensitivities across hundreds of cancer cell lines but most putative therapeutics fail to translate. Discovery and development of drug candidates in models that more accurately reflect nutrient levels in human blood is a major challenge. Here we performed high-throughput screens in conventional versus Human Plasma-Like Medium (HPLM) to identify compounds that were "missed" when screening using the artificial culture condition. Sets of conditional anticancer compounds spanned phases of clinical development and included non-oncology drugs were assessed. […] We also traced conditional phenotypes for several chemotherapeutics to availability of HPLM-specific metabolites and confirmed others for compounds whose reported targets are encoded by nonessential genes. Our findings establish generalizable strategies for exploiting conditional lethality in HPLM to reveal therapeutic candidates and mechanisms of action in cancer cells.
Described herein are the results of each viability screens against three cell lines: NOMO1 (an acute myeloid leukemia cell line); P12-Ichikawa (a T-cell acute lymphoblastic leukemia); and SEM (a B-cell ALL). Each assay was screened using 3 different cell culture media: homemade human plasma-Like medium with 10% dialyzed fetal bovine serum (HPLM+ds); RPMI1640 with 10% untreated FBS and 5mM glucose (RPMI+s); and RPMI1640 with 10% dialyzed fetal bovine serum and 5 mM glucose (RPMI+ds).
PROTOCOL TABLE (as described by Inglese J, Shamu CE and Guy RK. 2007)
SEQUENCE No. (e.g., 1, 2, 3, etc.); […] (e.g., Cells, Incubation, Reagent, etc.); VALUE and DESCRIPTION.
1; Cells; 5 uL; white, solid bottom 1536-well Greiner assay plate.
2; Compounds; 23 nL; Kalypsis pin tool (Wako USA) equipped with a 1536-well pin head to transfer to the assay plates.
3; Incubation; 48 hours; 37C incubation.
4; Reagent; 3 uL; CellTiter Glo (Promega).
5; Incubation; 5 min, room temperature
6; Detection; Luminescence, Viewlux PerkinElmer.
NOTES (numbers refer to Sequence numbers above)
1. Briefly, 5 ul of cell reagent was dispensed using a Multidrop Combi Dispenser. The NOMO1 and SEM cells were plated at 500 cells/well and the P12-Ichikawa line at 1000 cells/well.
2. After seeding the cells, 23 nL of MIPE 4.1 library compounds (in DMSO) were added to each plate using a Kalypsys 1536 Pintool dispenser. Bortezomib at final concentration of […] and DMSO were added to each plate as positive and negative controls respectively. For each screen, MIPE 4.1 compounds were added over an eleven-point concentration range […] in 3-fold dilutions.
3. Each plate was covered with a stainless steel gasketed lid to prevent evaporation and incubated for 48 hour at 37C, 95% relative humidity, and 5% CO2.
4-5. Three microliter CellTilter-GloTM luminescent substrate mix (Promega) reagent was added to the assay plate and incubated at room temperature for 5 min.
6. The luminescence signal was measured using a ViewLux (PerkinElmer) multiplate reader with a 2 second exposure time per plate. Data for each compound were normalized as percent viability such that measurements for DMSO and the empty well controls in each plate were defined as 100% and 0%, respectively.
In the case of CC(C)C[C@H](CN)CC(=O)O, the Potency was “inactive”.
In the case of CC(C)N[C@@H]1CCn2c(=O)[nH]c3cccc(c32)[C@@H]1O, the Potency was “inactive”.
With CCc1c(C(=O)C(N)=O)c2c(OCC(=O)O)cccc2n1Cc1ccccc1 the Potency was “inactive”.
With CCOP(=O)(OCC)C(C)NC(=O)N(CCCl)N=O (stereo not given) the Potency was “inactive”.
In the case of CC(=Cc1csc(C)n1)[C@@H]1C[C@H]2O[C@]2(C)CCC[C@H](C)[C@@H](O)[C@@H](C)C(=O)C(C)(C)[C@@H](O)CC(=O)O1, the Potency was “inactive”.
In the case of COc1cc(C(=O)N2CC[C@@H](O)[C@@H](N)C2)cc2nc(-c3cc4ccccc4n3CC3CC3)n(C)c12, the Potency was 1050 nM (active).
For O=[N+]([O-])c1ncc[nH]1, the Potency was “inactive”.
For CC1=C2C[C@@H]3[C@@H](CC=C4C[C@@H](O)CC[C@@]43C)[C@@H]2CC[C@]12O[C@H]1C[C@H](C)CN[C@H]1[C@H]2C, the Potency was “inactive”.
For C[C@]12CC[C@H]3[C@@H](CCC4=CC(=O)CC[C@@]43C)[C@H]1CC[C@H]2O, the Potency was “inactive”.
In the case of Cc1nc(-c2ccc(-c3ccc(C(=O)N4CCc5cc6c(cc54)C4(CCN(C)CC4)CO6)cc3)c(C)c2)no1, the Potency was “inactive”.
In the case of CCOC(=O)Nc1ccc(NCc2ccc(F)cc2)cc1N, the Potency was “inactive”.
For CCOc1ccccc1-n1c(C(C)N2CCN(C(=O)COc3ccc(Cl)cc3)CC2)nc2ccccc2c1=O (stereo not given), the Potency was 1480 nM (active).
In the case of C[C@]12COC(=O)C[C@@H]1CC[C@@H]1[C@H]2CC[C@@]2(C)[C@H]1CC[C@]2(C)O, the Potency was “inactive”.
With CCN(CC)C(=O)c1ccc(C2=CC3(CCNCC3)Oc3cccc(O)c32)cc1 the Potency was “inactive”.
In the case of CC(C)(O)C(=O)Nc1ccc([N+](=O)[O-])c(C(F)(F)F)c1, the Potency was 8330 nM (active).
For O=C(Oc1ccc([N+](=O)[O-])cc1)N1CCN(Cc2cccc(Oc3ccccc3)c2)CC1, the Potency was “inactive”.
With C=C[C@@H]1CN2CCC1C[C@@H]2[C@@H](O)c1ccnc2ccccc12 (stereo not given in full) the Potency was “inactive”.
For O=C(Oc1ccc([N+](=O)[O-])cc1)N1CCC(C(O)(c2ccc3c(c2)OCO3)c2ccc3c(c2)OCO3)CC1, the Potency was “inactive”.
In the case of CN1C(=O)CCS(=O)(=O)C1c1ccc(Cl)cc1 (stereo not given), the Potency was “inactive”.
With CC(=O)N(C)c1cccc(-c2ccnc3c(C(=O)c4cccs4)cnn23)c1 the Potency was “inactive”.
In the case of C[C@@H]1CC[C@H]2[C@@H](C)C(=O)O[C@@H]3O[C@@]4(C)CC[C@H]1[C@]32OO4, the Potency was “inactive”.
For CC(N[C@H]1C[C@H]1c1ccccc1)c1ccc2c(c1)OCCO2 (stereo not given in full), the Potency was “inactive”.
With COC[C@H]1OC(=O)c2coc3c2[C@@]1(C)C1=C(C3=O)C2CCC(=O)[C@@]2(C)C[C@H]1OC(C)=O (stereo not given in full) the Potency was “inactive”.
For C[C@@]12OC(=O)[C@]1([C@@H](O)[C@@H]1C=CCCC1)NC(=O)[C@H]2CCCl, the Potency was 235 nM (active).
With CC(C)(C)c1cc(C=C(C#N)C#N)cc(Br)c1O the Potency was “inactive”.
For CN[C@@H]1Cc2cccc3[nH]c(=O)n(c23)C1, the Potency was “inactive”.
For COC(=O)[C@@H](N)CCCN=C(N)N[N+](=O)[O-], the Potency was “inactive”.
With C[C@@H]1O[C@@H](O[C@@H]2C=C3CC[C@@H]4[C@@H](CC[C@]5(C)[C@H](c6ccc(=O)oc6)CC[C@@]45O)[C@@]3(C)CC2)[C@H](O)[C@H](O)[C@H]1O the Potency was 41.8 nM (active).
In the case of CC[C@@H]1[C@@H](C)O[C@@](O)([C@@H](C)[C@H](O)[C@H](C)[C@H]2OC(=O)C=CC=C[C@@H](C)[C@@H]([C@@H](C)[C@@H](O)[C@H](C)[C@@]3(O)C[C@H](O[C@H]4C[C@H](O)[C@H](O)[C@H](C)O4)[C@H](CC)[C@@H](C)O3)OC(=O)C=CC=C[C@@H]2C)C[C@H]1O[C@H]1C[C@H](O)[C@H](O)[C@H](C)O1, the Potency was 7430 nM (active).
With CN(C)[C@@H]1C(=O)C(C(N)=O)=C(O)[C@@]2(O)C(=O)C3=C(O)c4c(O)cccc4[C@@](C)(O)[C@H]3[C@H](O)[C@@H]12 the Potency was “inactive”.
In the case of NC1=NC(=O)N2CC12 (stereo not given), the Potency was 5260 nM (active).
With COc1ccc2c(c1OC)CN1CCc3cc4c(cc3C1C2)OCO4 (stereo not given) the Potency was 1870 nM (active).
In the case of O=c1[nH]c2ccccc2n1CCCN1CCC(n2c(=O)[nH]c3cc(Cl)ccc32)CC1, the Potency was “inactive”.
For O=C1C=CC[C@@H]2[C@H]3CCCN4CCC[C@@H](CN12)[C@@H]34, the Potency was “inactive”.
In the case of Cc1ncc(OC[C@@]2(c3cccc(F)c3)C[C@H]2C(=O)Nc2ccc(F)cn2)c(C)n1, the Potency was “inactive”.
For Cn1cc(C2=C(c3cn(C4CCN(Cc5ccccn5)CC4)c4ccccc34)C(=O)NC2=O)c2ccccc21, the Potency was “inactive”.
In the case of C[C@]12CC[C@H]3[C@@H](CCC4=CC(=O)CC[C@@]43C)[C@H]1CC[C@H]2OC(=O)CCC1CCCC1, the Potency was “inactive”.
With COc1ccc(C(=O)c2c(C)n(CCN3CCOCC3)c3ccccc23)cc1 the Potency was “inactive”.
With O=S(=O)(F)Cc1ccccc1 the Potency was “inactive”.
With CCC1(c2ccc(N)cc2)CCC(=O)NC1=O (stereo not given) the Potency was “inactive”.
